# From PubChem BioAssay AID624296 (National Center for Advancing Translational Sciences (NCATS), 2012)
# In all, about 350,000 compounds went through this assay and about 9,900 (2.8%) were called active. Roughly 15% stayed inconclusive and do not appear here. Shown is part of a subset that was picked to be rich in actives. Unmarked numbers belong to inactive results. Calls follow the shape of the dose curve; as a rule, active = well fitted activation curve with a large enough effect; inconclusive = small, poorly fitted or top-dose-only effect; inactive = no such curve, though single readings can be large or run the other way.
# Assay: A quantitative high throughput screen for small molecules that induce DNA re-replication in MCF 10a normal breast cells. Also: nearly all actives have a fitted effect of over 50% in size. As to activity, positive = re-replication: % of control where 0% means no effect.
# Conditions: MCF 10A DNA re-replication, Hoechst nuclear intensity, 48 h; series mostly up to 46.1 µM; activity, positive = re-replication: at the top concentration
# Potency is read from the fitted curve at half-maximal effect.
Compound,Potency,"activity, positive = re-replication"
Cc1cccc(NC(=O)c2sc(-c3ccccc3)nc2-c2ccc([N+](=O)[O-])cc2)c1,–,-1.51%
N#CCc1c[nH]c2ccc([N+](=O)[O-])cc12,–,2.4%
O=C(COC(=O)C1CCCO1)Nc1nc(-c2ccc(F)cc2)cs1 (centres undefined),–,3.1%
CCN(CC)C(=O)N(CC)Cc1ccccc1,–,7.14%
COC(C/C=C/C(=O)[C@@H](C)OCc1ccccc1)OC,18.4 µM (active),–
CCC(Cc1ccccc1)NC(=O)C1CCCCC1 (centres undefined),0.651 µM (active),–
Cc1cccc(NC(=O)c2nnn(-c3cccc(C(F)(F)F)c3)c2N)c1,–,-4.01%
CN1CCN(S(=O)(=O)c2ccc(N3CCN(c4ccccc4O)CC3)c([N+](=O)[O-])c2)CC1,–,2.95%
COc1ccc2[nH]c3c(c2c1)CCN1C(=O)C(CC(=O)NCCc2ccccn2)C[C@H](C(=O)N2CCOCC2)[C@@]31C (some centres undefined),–,1.89%
CCN(C[C@H]1N[C@@](CC)(C(=O)OC)[C@H]2C(=O)N(Cc3ccccc3)C(=O)[C@@H]12)S(=O)(=O)c1ccccc1,–,0.775%
Cc1c[n+]([O-])ccc1[N+](=O)[O-],–,142%
COc1ccc(Br)cc1C(=O)NC(=S)Nc1cc(-c2nc3ccccc3[nH]2)ccc1C,–,12.5%
COc1ccc(/C=C2/CCCc3ccccc3C2=O)cc1,1.64 µM (active),–
COc1cc(NC(=O)c2cncc(-c3ccc(C#N)cc3)c2)cc(C(=O)Nc2cccc(C(F)(F)F)c2)c1,13 µM (active),–
COc1ccc(N/C=C(\C2OC(=O)c3ccccc32)[N+](=O)[O-])cc1 (centres undefined),–,-46.4%
CC(C)(C)C(=O)Nc1cccc(-c2ccc[nH]2)n1,–,-0.678%
CCOc1ccc(-n2c(SCC(=O)OC)nc3sc4c(c3c2=O)CCN(C)C4)cc1,–,-8.57%
COc1ccc(OC)c(NC(=O)CCN2CCC(C)CC2)c1,5.17 µM (active),–
CCN(CC)c1ccc(/C=N/Nc2nc(C)cc(C)n2)c(O)c1,18.4 µM (active),–
O=C(COC(=O)/C=C/c1ccc2c(c1)OCO2)NC1CCS(=O)(=O)C1 (centres undefined),–,-8.83%
CC[C@]1(O)CC2CN(CCc3c([nH]c4ccccc34)[C@@](C(=O)OC)(c3cc4c(cc3OC)N(C=O)[C@H]3[C@@](O)(C(=O)OC)[C@H](OC(C)=O)[C@]5(CC)C=CCN6CC[C@]43[C@@H]65)C2)C1 (some centres undefined),0.651 µM (active),–
CN(c1ccccc1)S(=O)(=O)c1cc(C(=O)N2CCN(c3ncccn3)CC2)ccc1Cl,20.6 µM (active),–
CCS(=O)(=O)C1=NSC2=NC(=O)/C(=C\c3cc(C)n(-c4cccc(OC)c4)c3C)C(=N)N21,5.8 µM (active),–
O=C1COc2ccc(C(=O)CSc3ccc(Br)cc3)cc2N1,–,-6.85%
Cc1ccc(C(C)C)cc1OCCN1CCCC1,–,16%
CC[C@]1(C(=O)OC)[C@H]2C(=O)N(C)C(=O)[C@H]2[C@H]2CN(C)C(=NCc3ccccc3)N21,–,-7.09%

Compound,Potency,"activity, positive = re-replication"
COc1ccc(N(C(=O)c2snc(C(N)=O)c2N)C(C(=O)NC2CCCC2)c2ccc(C)o2)c(OC)c1 (centres undefined),20.6 µM (active),–
O=C(OCc1ccc(Br)cc1)c1cccc(-c2nnc(-c3ccccc3)o2)c1,–,4%
COc1ccc(/C=C/C(=O)OCC(=O)N2CCN(S(=O)(=O)c3ccc(C)cc3C)CC2)cc1OC,–,8.11%
COc1ccc2nc(Nc3nc(-c4ccncc4)cs3)sc2c1,–,7.45%
COc1ccc(Cn2cc(CN3CCS(=O)(=O)N(Cc4ccc(-c5cccc(Cl)c5)cc4)C(C)C3=O)nn2)cc1 (centres undefined),–,10.9%
Oc1cccc(CCc2ccccn2)c1,–,-3.55%
COc1ccc(C2C(C#N)=C(N)Oc3cc(N)ccc32)cc1OC (centres undefined),18.4 µM (active),–
COc1cc(O)c2c(=O)c3c(O)c(O)ccc3oc2c1OC,–,-33.2%
O=C(NCCc1ccccc1)c1c[nH]c2ccc(F)cc2c1=O,–,-1.92%
Nc1ccccc1SC(C[N+](=O)[O-])c1ccccc1 (centres undefined),10.3 µM (active),–
CC[C@]12c3[nH]c4cc(CCC(=O)N(C)C)ccc4c3CCN1C(=O)[C@@H](CC(=O)NCCCn1ccnc1)C[C@@H]2C(=O)N1CCN(C(=O)C2CC2)CC1,–,1.8%
COC(=O)CSC1=C(C#N)C(c2ccccc2OC)C(C(=O)OC)C(=O)N1 (centres undefined),–,2.02%
CCOC(=O)N/N=C/c1cn(Cc2ccccc2Cl)c2ccccc12,–,3.11%
OCC1(CCc2ccccc2)CCN(Cc2ccc3nsnc3c2)CC1,–,-0.27%
C/C(=N/OC(=O)c1c(-c2c(F)cccc2Cl)noc1C)c1cnccn1,–,-1.23%
CC(NC(=O)c1ccccc1)C(=O)OCC(=O)Nc1cccc(S(=O)(=O)N2CCCC2)c1 (centres undefined),–,-5.95%
COc1ccccc1NC(=O)N(O)C1(C#N)CCCCC1,–,-4.11%
COc1cccc2oc(CCc3ccccc3)cc(=O)c12,–,27.3%
COC(=O)c1sc2ncccc2c1OCc1ccc(Cl)cc1Cl,–,-182% [at 0.0737 µM]
Cc1nc(SCc2ccc(F)cc2)c([N+](=O)[O-])[nH]1,–,2.7%
Cc1ccc(C(=O)CN2C(=O)NC3(CCOc4ccccc43)C2=O)s1 (centres undefined),–,-9.64%
O=C(CCc1nc(-c2ccccc2)no1)Nc1cccc(C(=O)NC2CC2)c1,–,-2.58%
Cc1csc(NC(=O)c2ccc(-c3ccc(Cl)cc3Cl)o2)n1,18.4 µM (active),–
Cc1ccc(C)c(NC(=O)COC(=O)c2nn(C)c(=O)c3ccccc23)c1,–,-0.108%
COC[C@@H]1NS(=O)(=O)c2ccc(Br)cc2O[C@H]1c1ccccc1,–,-6.09%
CCN(C(=O)COC(=O)CCC(=O)c1cccs1)C1CCCCC1,–,0.146%

Compound,Potency,"activity, positive = re-replication"
COc1cc2c(cc1OC)C(Cc1cc(OC)c(OC)cc1[N+](=O)[O-])=NCC2,–,1.19%
CCc1ccc2c(c1)C1(NN=C(c3ccccc3)S1)C(=O)N2 (centres undefined),18.4 µM (active),–
Cn1c(=O)c2c(nc(SCC(=O)Nc3ccccc3N3CCCCC3)n2C)n(C)c1=O,–,2.92%
Cc1ccc(Nc2c(O)nc[nH]c2=O)cc1C,–,-3.59%
COc1cc(CNCCN(C)C)ccc1OCc1c(F)cccc1Cl,–,6.7%
CN(C)CCNC(=O)c1ccc(Cl)c2cc3ccccc3nc12,–,12%
Cc1cccc(C)c1Nc1nnc(SCC(=O)NCCCN2CCCC2=O)s1,–,-0.211%
Cc1cccc(CC2(O)C(=O)Nc3ccccc32)n1 (centres undefined),–,-1.91%
CN(C(=O)c1cccc(NC(=O)Cc2cccc(NC(=O)C3CCCN(C(=O)C4CC4)C3)c2)c1)C1CCC1 (centres undefined),–,-0.899%
CC1CCCN(CC(O)COc2ccc3c(c2)OCO3)C1 (centres undefined),–,12.3%
COc1cc(C)ccc1OCC(=O)OCC(=O)c1ccc[nH]1,–,3.62%
O=C1C(=O)N(c2ccccc2)C(c2ccccc2)C1c1ccccc1 (centres undefined),–,21.6%
Cc1ccc(C(=O)Nc2ccccc2-c2ccccc2)cc1S(=O)(=O)Nc1ccccc1,–,-0.658%
CCOC(=O)C1CCN(C(=O)c2cccc(S(=O)(=O)N(CC)c3ccccc3)c2)CC1,–,3.93%
OCC(CO)(CO)NCc1ccc(-c2ccccc2)cc1,–,4.25%
CN1C(c2ccc(F)cc2)=CS/C1=C(/C#N)c1nnc2n1-c1ccccc1SC2,–,14.1%
C/C(=N\NC(=O)c1cc(-c2ccc(O)cc2)nc2ccccc12)c1cccnc1,–,4.37%
CCOC(=O)C1=C(CN2CCc3ccccc32)NC(=O)NC1c1cccc([N+](=O)[O-])c1 (centres undefined),–,-3.56%
CC(=O)c1ccc(NC(=O)c2sc3nc4n(c(=O)c3c2C)CCCCC4)cc1,–,13.7%
Cc1occc1C(=O)Nc1cccc(S(=O)(=O)N2CCOCC2)c1,–,3.03%
COc1cc(C(c2c(NC(=O)c3ccco3)sc(C)c2C)N2CCOCC2)cc(OC)c1OC (centres undefined),–,16.7%
O=C(N/N=C/c1ccccn1)c1cccnc1,–,-7.85%
COc1ccc(OC)c(NC(=O)COC(=O)Cc2ccsc2)c1,–,-0.467%
O=C(O)c1cccc(S(=O)(=O)N2CC=C(c3ccccc3)CC2)c1,–,8.48%
O=C(c1[nH]ncc1-c1ccc(Cl)cc1)C1CO1 (centres undefined),3.66 µM (active),–
COc1ccc(C2CC(=O)Nc3cc(C)c(C)cc32)c(OC)c1OC (centres undefined),–,0.878%

Compound,Potency,"activity, positive = re-replication"
COC(=O)c1ccc(C)c(NC(=O)Cn2c(C)csc2=O)c1,–,-4.44%
N/C(=N\OC(=O)N1c2ccccc2Sc2ccccc21)c1ccc(Br)cc1,5.17 µM (active),–
Cc1ccnc(SCC(=O)Nc2cccc(S(=O)(=O)N3CCOCC3)c2)n1,–,-9.8%
Oc1[nH]c2ccccc2c1N=Nc1c(F)c(F)c(F)c(F)c1F,–,4.82%
CCOc1ccc(Br)cc1S(=O)(=O)Nc1ccc(S(=O)(=O)Nc2cc(C)on2)cc1,–,-35.5%
NC(=O)C1=C[C@@H](c2ccc3c(c2)OCO3)C[C@@H](OCCCCO)O1,–,4.84%
CC(=O)NC1=NN(C(C)=O)C(C)(c2ccc(C)cc2)S1 (centres undefined),–,0.0102%
O=C(Cc1csc(Nc2nc(=S)[nH]c3ccccc23)n1)NCCCN1CCN(c2cccc(Cl)c2)CC1,14.6 µM (active),–
COC(=O)c1c(NC(=O)COc2ccc(Cl)cc2Cl)sc2c1CC(C)(C)NC2(C)C,3.26 µM (active),–
CCC(=O)N1CCc2cc(S(=O)(=O)NC(C(=O)N3CCc4ccccc4C3)C(C)C)ccc21 (centres undefined),–,0.327%
Cc1ccc(C(=O)NCCN2CCOCC2)cc1C,–,-21.7%
S=c1[nH]nc(-c2ccc(Cl)cc2)n1CC1CCCO1 (centres undefined),–,1.01%
CC(=O)Nc1ccc(N2CCOCC2)c(C(=O)Nc2cccc(C)c2)c1,–,0.446%
C#CCOCCOCCOCCNc1nc(N2CCN(C(=O)Cn3cc(CCO)nn3)CC2)nc(N2CCN(C(=O)[C@H](CCCCN)n3cc(CCCC)nn3)CC2)n1,–,26.4%
CC(=O)c1c(OCC(=O)N(C)C2CCCCC2)ccc2c(C)cc(=O)oc12,–,-5.05%
Cc1c(C)n(Cc2ccc(Cl)cc2)c2ccc(C(=O)NCCCN3CCOCC3)cc12,23.1 µM (active),–
Cc1cn(C2CC(O)C(CO)O2)c(=O)n(CCCc2ccccc2)c1=O (centres undefined),–,-6.86%
CCOc1cc(NC(=O)c2ccccn2)c(OCC)cc1NC(=O)c1ccc(OC)cc1,3.26 µM (active),–
O=C(CNC(=O)c1ccccc1Br)NNC(=O)c1cccs1,–,-1.43%
COc1ccc(OC)c(Nc2nc(-c3ccc(O)c(O)c3)cs2)c1,8.2 µM (active),–
Cc1nn(-c2ccccc2)c(Cl)c1C(=O)Nc1ccccc1,–,0.187%
O=C(CCl)Nc1ccc(Sc2ccc(NC(=O)CCl)cc2)cc1,6.51 µM (active),–
CCN1CCN(CCNC(=O)c2ccc3c(c2)NC(=O)/C(=C\c2ccc(OC)c(OC)c2)S3)CC1,–,1.79%
COc1cc2c(cc1OC)CN(C(C)C(=O)Nc1cccc(S(=O)(=O)N3CCOCC3)c1)CC2 (centres undefined),–,1.81%
Cc1noc(C)c1NC(=O)Nc1ccc2c(c1)C(=O)N([C@H](C)CO)C[C@H](C)[C@@H](CN(C)C(=O)Nc1ccc(C(F)(F)F)cc1)O2,–,0.503%
CCN(CC(=O)Nc1c(F)cccc1F)C(=O)c1ccc(-c2ccc(C(C)=O)cc2)o1,–,9.26%
